# Among all 65,000 compounds or so, about 2,100 (3.2%) showed an effect of 50% or more. The median lay at about -52%. This is one part of a sample in which strong results are shown more often than they occur.
# Test system: Plasmodium falciparum
# Assay: Screen against P. falciparum Asexual Blood Stage (ABS), at 5uM
# Type: functional, Dd2
# Conditions: tested at 5 uM
row,Compound,INHIBITION
1,Cc1cc(C(=O)N2CCO[C@H]3[C@H](Oc4ccccn4)CC[C@@H]32)c(C)[nH]1,51.5%
2,Cc1cnn(CCNCCCOc2ccc(C#N)cc2)c1,65.9%
3,CC(C)Nc1ncnc2c1CCN(C(=O)N1CCOCC1)CC2,-114%
4,CC(C)CC(NCc1cscn1)c1ccccn1 (configuration not stated),32.3%
5,CC1CCN(C(=O)C2CCN(c3ccc(Cl)cc3C#N)CC2)CC1,60.5%
6,CCn1ncc2c1CCCC2NCc1cccc2c1OCCCO2 (configuration not stated),-15.3%
7,Cc1nc(CN(C)C2CCN(Cc3ccc4ccccc4n3)C2)no1 (configuration not stated),-24.6%
8,Cc1ccc(OC2(C(=O)NC(C)Cc3ccncc3)CCNCC2)cc1 (configuration not stated),-39.1%
9,CS(=O)(=O)N1Cc2ccccc2CC2(CCN(Cc3ccccc3)C2)C1 (configuration not stated),9.04%
10,CN1CCS(=O)(=O)[C@@H]2CCN(C(=O)c3ccccc3)CC[C@@H]21,-102%
11,Cc1cc(C(=O)N2CCN(C)CC2)nn1CC(=O)NCc1cccs1,-139%
12,CCNC(c1cccnc1)c1ccc(F)c(C)c1 (configuration not stated),25.4%
13,CN(C)S(=O)(=O)N1CC[C@]2(O)CCN(Cc3cc(F)cc(F)c3)C[C@@H]2C1,-81.9%
14,Cc1cc(Cl)ccc1C(=O)N1C[C@H](C2CC2)[C@@H](N)C1,61%
15,Cc1cccc(-c2nccnc2C2CCN(C)CC2)c1C,54.2%
16,NC(=O)CC1CCN(C(=O)c2cccn2Cc2cccs2)CC1,-68.7%
17,Fc1cccc(NCc2ncc[nH]2)c1,-155%
18,CNC(=O)c1cn[nH]c1C1(C)CCCN(Cc2ccccc2OC)C1 (configuration not stated),31.1%
19,Cc1ccc(CN(C)CC2(O)CCCN(C)C2)o1 (configuration not stated),54.2%

row,Compound,INHIBITION
1,CN1CC2(CNCCN(C(=O)Nc3ccccc3)C2)CC1=O (configuration not stated),33.2%
2,COc1ccc(CN(C)[C@@H]2COC[C@H]2c2ccc(F)cc2)c(OC)c1,9.39%
3,CN(C)C(C(=O)N1CC(Oc2ccccc2F)C1)c1ccc(F)cc1 (configuration not stated),64%
4,CCc1noc(CN(CC)Cc2cc3ccc(F)cc3[nH]c2=O)n1,-9.14%
5,Cc1nc(CN2C(=O)C[C@H]3[C@H]2CCN3CC2CCOC2)cs1 (some centres not stated),-84.1%
6,NCCc1nc(N(Cc2cncs2)C2CC2)c2ccccc2n1,-30.2%
7,Cc1ccc(C(=O)Nc2ccccc2F)n1C,-184%
8,Cc1cc(C)n(C2CN(CC(O)c3ccc(C(F)(F)F)cc3)C2)n1 (configuration not stated),65.4%
9,COc1ccc(CN2C[C@@H]3CN(Cc4ccncc4)C[C@@H]3C2=O)cc1,-48%
10,CN1CCCN(c2ccc(F)cc2CNC(=O)c2cccnc2)CC1,-51.5%
11,COC(=O)c1cccc(C(=O)N(CCC#N)CC(C)(C)C)c1,-61.6%
12,COc1ccc(NCC2(O)CCNCC2)cc1OC,-115%
13,Cc1noc(C)c1CN1CCC2(CC1)NC(=O)CC2c1ccccc1 (configuration not stated),-39.2%
14,Cc1cc(C2CCCN(CC(=O)N3CCCc4ccccc43)C2)n[nH]1 (configuration not stated),-8.74%
15,c1coc(-c2nnc(CN3CCCC(CN4CCCCCC4)C3)o2)c1 (configuration not stated),-67.1%
16,Cn1nc(COc2cccnc2)c2c1CCN(c1ncccn1)C2,-42.9%
17,CC(=O)N1CCC2(CC1)CN(C(=O)c1cccnc1)c1ccc(F)cc12,-31.7%
18,Cc1ccc(CN(Cc2ccncc2)C2CCN(C)CC2)s1,34.9%
